# Experimental data from PubChem BioAssay (Tox21).
# Results filed as inconclusive are left out. The source made the active and inactive calls. Calls come from the whole dose curve; as a rule, active = well fitted curve in the direction sought with a large enough effect in the repeat runs; inconclusive = weak or mixed curves; inactive = no such curve, though single readings can be large; an effect the other way counts as inactive or inconclusive.
# Target: Cytochrome P450 2C19 (Homo sapiens) (UniProt P33261)
# Assay: Cytochrome P450 Family 2 Subfamily C Member 19 (CYP2C19) small molecule antagonists: luciferase reporter qHTS assay (AID 1671197); note: nearly all actives have a fitted effect of over 65% in size; note: potency is the fitted concentration of half-maximal effect
# Conditions: P450-Glo CYP2C19 enzyme, luciferin luminescence, 1 h; series mostly up to 115 µM; activity change, negative = inhibition: at the top concentration
# Procedure, shortened: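 Light output is proportional to CYP2C19 activity: proluciferin substrate is converted to luciferin, then detected by a luciferin detection reagent that also stops the 1 h, 37C NADPH-driven reaction. Ketoconazole serves as positive control.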
# % is set by controls: 0 for no effect and ±100 for the full control effect.
# Chain of Cytochrome P450 2C19 (Homo sapiens) (P33261 whole entry, looked up): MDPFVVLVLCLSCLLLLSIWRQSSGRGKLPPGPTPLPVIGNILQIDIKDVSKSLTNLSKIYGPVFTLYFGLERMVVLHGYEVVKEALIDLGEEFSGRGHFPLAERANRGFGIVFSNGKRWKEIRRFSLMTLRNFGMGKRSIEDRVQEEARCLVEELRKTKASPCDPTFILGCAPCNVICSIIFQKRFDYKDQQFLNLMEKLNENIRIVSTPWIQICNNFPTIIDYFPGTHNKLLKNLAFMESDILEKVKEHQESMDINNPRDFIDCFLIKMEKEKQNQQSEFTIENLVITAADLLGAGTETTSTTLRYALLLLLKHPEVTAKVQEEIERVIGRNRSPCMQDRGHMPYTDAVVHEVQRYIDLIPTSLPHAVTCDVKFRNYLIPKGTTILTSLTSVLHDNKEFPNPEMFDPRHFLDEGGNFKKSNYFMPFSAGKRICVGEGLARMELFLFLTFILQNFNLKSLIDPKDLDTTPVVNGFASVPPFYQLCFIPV
Compound,"activity change, negative = inhibition",Potency
CN1C(=O)CC(c2ccccc2)C1=O (centres undefined),3.94% [at 52.9 µM] (inactive),–
CC(C)O,-14.5% (inactive),–
OCC(CBr)(CBr)CBr,394% (inactive),–
CCc1nnc(NS(=O)(=O)c2ccc(N)cc2)s1,32.8% [at 52.9 µM] (inactive),–
CC1=C(CC(=O)O)c2cc(F)ccc2/C1=C\c1ccc(S(C)(=O)=O)cc1,-3.76% [at 52.9 µM] (inactive),–
C[C@]12CCC(=O)C=C1CC[C@@H]1[C@@H]2CC[C@@]2(C)[C@H]1CC[C@]2(O)C(=O)CO,–,8.71 µM (active)

# Target: Cytochrome P450 2C9 (Homo sapiens) (UniProt P11712)
# Assay: Cytochrome P450 Family 2 Subfamily C Member 9 (CYP2C9) small molecule antagonists: luciferase reporter qHTS assay (AID 1671198); note: nearly all actives have a fitted effect of over 50% in size; note: potency is the fitted concentration of half-maximal effect
# Conditions: P450-Glo CYP2C9 enzyme assay, luciferin luminescence; series mostly up to 53 µM; activity change, negative = inhibition: at the top concentration
# Procedure, shortened: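 Enzyme-substrate mix preincubated with compound 10 min at room temperature; reaction started with NADPH regeneration solution, 1 h 37C. Luminescent luciferin product read after 20 min detection reagent.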
# Chain of Cytochrome P450 2C9 (Homo sapiens) (P11712 whole entry, looked up): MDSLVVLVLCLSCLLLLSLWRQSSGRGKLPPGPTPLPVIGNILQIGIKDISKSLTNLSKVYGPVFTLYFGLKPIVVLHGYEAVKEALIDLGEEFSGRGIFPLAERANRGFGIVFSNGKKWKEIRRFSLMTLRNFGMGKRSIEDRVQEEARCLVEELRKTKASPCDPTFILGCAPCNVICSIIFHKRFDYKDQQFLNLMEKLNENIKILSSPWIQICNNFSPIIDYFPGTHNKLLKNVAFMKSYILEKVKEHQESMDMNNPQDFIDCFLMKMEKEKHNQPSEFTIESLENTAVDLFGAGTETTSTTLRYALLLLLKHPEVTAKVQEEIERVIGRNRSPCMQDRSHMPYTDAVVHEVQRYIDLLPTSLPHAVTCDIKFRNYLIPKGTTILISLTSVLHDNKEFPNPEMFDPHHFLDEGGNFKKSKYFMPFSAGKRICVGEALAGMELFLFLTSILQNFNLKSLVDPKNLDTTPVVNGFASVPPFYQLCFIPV
Compound,"activity change, negative = inhibition",Potency
COC(=O)C(C)O (centres undefined),-1.39% [at 115 µM] (inactive),–
COc1cc(C)ccc1C(C)C,-7.84% [at 115 µM] (inactive),–
CN1CCN(N)CC1,-0.564% (inactive),–
O=C(CC(=O)C(F)(F)F)c1ccccc1,–,32.2 µM (active)
CCOc1ccc(OCC)c(Cl)c1,3.92% [at 115 µM] (inactive),–
C=CCCC=C,-17.8% [at 115 µM] (inactive),–
Cc1ccc(C=O)s1,-7.84% [at 115 µM] (inactive),–
NS(=O)(=O)c1cc(-c2nn[nH]n2)c(NCc2cccs2)cc1Cl,–,24.5 µM (active)
CCCCCCCCCCCCCCCCOP(=O)([O-])OCC[N+](C)(C)C,-18.7% (inactive),–
COC(=O)/C=C(/C)N,-11.1% (inactive),–
CCCCCCCOC(=O)CCC,-11.1% [at 115 µM] (inactive),–
CC(=O)Oc1cc(C(C)C)c(OCCN(C)C)cc1C,6.38% (inactive),–
CC(C)O,-0.923% [at 115 µM] (inactive),–

# Target: Cytochrome P450 1A2 (Homo sapiens) (UniProt P05177)
# Assay: Cytochrome P450 Family 1 Subfamily A Member 2 (CYP1A2) small molecule antagonists: luciferase reporter qHTS assay (AID 1671199); note: nearly all actives have a fitted effect of over 50% in size; note: potency is the fitted concentration of half-maximal effect
# Conditions: P450-Glo CYP1A2 enzyme, luciferin luminescence, 1 h; series mostly up to 53 µM; activity change, negative = inhibition: at the top concentration
# Procedure, shortened: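 CYP1A2 turnover of a luminogenic substrate was quantified after 1 h with NADPH regeneration at room temperature. Furafylline served as positive control.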
# Chain of Cytochrome P450 1A2 (Homo sapiens) (P05177 whole entry, looked up): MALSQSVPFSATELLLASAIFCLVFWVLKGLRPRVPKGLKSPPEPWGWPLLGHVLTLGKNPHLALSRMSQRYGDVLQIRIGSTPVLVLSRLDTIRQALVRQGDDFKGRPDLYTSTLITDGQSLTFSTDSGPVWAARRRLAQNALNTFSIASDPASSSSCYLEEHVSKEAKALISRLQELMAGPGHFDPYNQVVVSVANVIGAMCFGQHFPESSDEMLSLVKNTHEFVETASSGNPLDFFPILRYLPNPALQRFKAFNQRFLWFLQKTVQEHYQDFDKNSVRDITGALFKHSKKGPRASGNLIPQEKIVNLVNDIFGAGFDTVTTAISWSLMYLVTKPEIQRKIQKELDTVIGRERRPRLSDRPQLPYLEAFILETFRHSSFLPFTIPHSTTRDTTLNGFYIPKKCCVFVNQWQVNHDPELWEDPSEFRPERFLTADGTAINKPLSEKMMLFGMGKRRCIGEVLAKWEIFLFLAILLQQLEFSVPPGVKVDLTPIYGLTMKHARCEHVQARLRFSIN
Compound,"activity change, negative = inhibition",Potency
Nc1cccc(S(=O)(=O)O)c1,-23.3% [at 115 µM] (inactive),–
CN1CCN(c2c(F)cc3c(=O)c(C(=O)O)cn4c3c2SCC4)CC1,-1.77% (inactive),–
COc1cc(C)ccc1C(C)C,-21.6% [at 115 µM] (inactive),–
C=CCCCCCCCCO,–,39.9 µM (active)
CCN(CC)CC1CCCCN1CC(=O)N1c2ccccc2C(=O)Nc2cccnc21 (centres undefined),6.71% (inactive),–
Cc1c[nH]c(=S)[nH]c1=O,–,63.5 µM (active)
CCOC(=O)CS,–,65.1 µM (active)
CN1CCN(N)CC1,14.7% (inactive),–
Nc1ccc2ccccc2c1S(=O)(=O)O,–,3.24 µM (active)
CCOC(=O)C1CC(=O)C(=C(O)C2CC2)C(=O)C1 (centres undefined),-16.3% [at 115 µM] (inactive),–
CC/C=C\CCOC(=O)C(C)C,-26.1% [at 115 µM] (inactive),–
CCCCCCCCc1ccc(S(=O)(=O)O)cc1,7.8% [at 115 µM] (inactive),–
CCCOCCC,-26.1% [at 115 µM] (inactive),–
CCOc1ccc(OCC)c(Cl)c1,–,25.2 µM (active)
C=CCCC=C,-18.4% [at 115 µM] (inactive),–
CS(=O)(=O)c1ccc([C@@H](O)[C@@H](CF)NC(=O)C(Cl)Cl)cc1,-2.63% (inactive),–
NS(=O)(=O)c1cc(-c2nn[nH]n2)c(NCc2cccs2)cc1Cl,9.75% (inactive),–
O=Cc1ccc(O)c(O)c1O,8.08% (inactive),–
Cc1ccc(C)c(N)c1,–,35.6 µM (active)
CN1C(=O)CC(c2ccccc2)C1=O (centres undefined),-8.55% (inactive),–
CC(=O)Oc1cc(C(C)C)c(OCCN(C)C)cc1C,–,5.12 µM (active)
OCC(CBr)(CBr)CBr,-6.5% [at 115 µM] (inactive),–
CCc1nnc(NS(=O)(=O)c2ccc(N)cc2)s1,-5.16% (inactive),–
CC1=C(CC(=O)O)c2cc(F)ccc2/C1=C\c1ccc(S(C)(=O)=O)cc1,–,17.4 µM (active)
C[C@]12CCC(=O)C=C1CC[C@@H]1[C@@H]2CC[C@@]2(C)[C@H]1CC[C@]2(O)C(=O)CO,14.7% (inactive),–

# Target: Voltage-gated inwardly rectifying potassium channel KCNH2 (Homo sapiens) (UniProt Q12809)
# Assay: Human Ether-a-go-go-Related Gene (hERG) channel small molecule antagonists: fluorescence cell-based qHTS assay (AID 1671200);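 note: hERG-expressing U2OS cells given a thallium stimulus after FluxOR II dye loading; nearly all actives have a fitted effect of over 50% in size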
# Conditions: hERG-U2OS cells, FluxOR thallium flux fluorescence; series mostly up to 76.8 µM; activity change, negative = inhibition: at the top concentration
# Procedure, shortened: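 Quantitative HTS in hERG-U2OS cells: thallium entry through the channel reports activity, read as continuous 480/540 nm fluorescence over 2 min after stimulus addition.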
# Chain of Voltage-gated inwardly rectifying potassium channel KCNH2 (Homo sapiens) (Q12809 whole entry, looked up): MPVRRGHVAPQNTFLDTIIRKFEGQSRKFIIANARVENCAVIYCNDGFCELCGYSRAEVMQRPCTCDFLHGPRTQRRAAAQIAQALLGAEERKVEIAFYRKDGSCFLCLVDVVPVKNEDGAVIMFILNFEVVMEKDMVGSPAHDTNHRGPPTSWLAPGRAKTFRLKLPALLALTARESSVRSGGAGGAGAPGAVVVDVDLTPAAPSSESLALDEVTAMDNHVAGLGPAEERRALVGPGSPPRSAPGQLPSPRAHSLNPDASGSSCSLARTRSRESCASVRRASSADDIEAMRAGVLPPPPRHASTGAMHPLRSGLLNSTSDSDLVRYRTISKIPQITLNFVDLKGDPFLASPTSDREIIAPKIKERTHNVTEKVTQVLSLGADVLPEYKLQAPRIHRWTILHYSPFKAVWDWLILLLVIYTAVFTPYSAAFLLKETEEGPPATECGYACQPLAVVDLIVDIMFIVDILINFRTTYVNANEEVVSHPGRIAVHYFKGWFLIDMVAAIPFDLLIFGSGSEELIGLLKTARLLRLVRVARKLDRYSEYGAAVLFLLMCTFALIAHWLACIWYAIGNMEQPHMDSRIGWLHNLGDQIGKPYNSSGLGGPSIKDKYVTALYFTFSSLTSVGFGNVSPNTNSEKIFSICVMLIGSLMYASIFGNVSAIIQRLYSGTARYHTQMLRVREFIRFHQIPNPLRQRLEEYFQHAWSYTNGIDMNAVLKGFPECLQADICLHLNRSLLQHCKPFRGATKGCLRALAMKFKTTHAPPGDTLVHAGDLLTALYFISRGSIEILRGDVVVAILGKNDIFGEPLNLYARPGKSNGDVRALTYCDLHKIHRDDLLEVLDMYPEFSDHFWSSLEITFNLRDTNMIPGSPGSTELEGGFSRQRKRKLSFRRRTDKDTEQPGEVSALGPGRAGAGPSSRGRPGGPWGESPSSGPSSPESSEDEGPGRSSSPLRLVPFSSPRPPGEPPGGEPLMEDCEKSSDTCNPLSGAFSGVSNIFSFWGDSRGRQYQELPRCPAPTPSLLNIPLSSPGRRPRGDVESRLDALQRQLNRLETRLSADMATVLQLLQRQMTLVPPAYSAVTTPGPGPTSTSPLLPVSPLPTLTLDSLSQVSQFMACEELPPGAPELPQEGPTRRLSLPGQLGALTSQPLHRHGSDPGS
row,Compound,"activity change, negative = inhibition"
1,Nc1cccc(S(=O)(=O)O)c1,-4.93% (inactive)
2,CN1CCN(c2c(F)cc3c(=O)c(C(=O)O)cn4c3c2SCC4)CC1,0.972% [at 35.3 µM] (inactive)
3,C=CCCCCCCCCO,-1.3% (inactive)
4,N#Cc1ccc(C(c2ccc(C#N)cc2)n2cncn2)cc1,-12.6% [at 35.3 µM] (inactive)
5,Cc1c[nH]c(=S)[nH]c1=O,6.84% (inactive)
6,CCOC(=O)CS,-13.8% (inactive)
7,CN1CCN(N)CC1,5.27% [at 35.3 µM] (inactive)
8,Nc1ccc2ccccc2c1S(=O)(=O)O,0.119% (inactive)
9,CCOC(=O)C1CC(=O)C(=C(O)C2CC2)C(=O)C1 (centres undefined),-1.58% (inactive)
10,O=C(CC(=O)C(F)(F)F)c1ccccc1,12.5% (inactive)
11,CCCCCCCCc1ccc(S(=O)(=O)O)cc1,-6.46% (inactive)
12,CCOc1ccc(OCC)c(Cl)c1,20.5% (inactive)
13,CS(=O)(=O)c1ccc([C@@H](O)[C@@H](CF)NC(=O)C(Cl)Cl)cc1,7.25% [at 35.3 µM] (inactive)
14,NS(=O)(=O)c1cc(-c2nn[nH]n2)c(NCc2cccs2)cc1Cl,1.04% [at 35.3 µM] (inactive)
15,CC(C)(C)c1cccc(O)c1,-0.203% (inactive)
16,CCCCCCCCCCCCCCCCOP(=O)([O-])OCC[N+](C)(C)C,-7.32% [at 35.3 µM] (inactive)
17,Cc1nnc(SCC2=C(C(=O)O)N3C(=O)[C@@H](NC(=O)Cn4cnnn4)[C@H]3SC2)s1,0.571% [at 35.3 µM] (inactive)
18,Cc1ccc(C)c(N)c1,-3.45% (inactive)
19,CC(C)Nc1nc(N)nc(Cl)n1,0.609% (inactive)
20,COC(=O)/C=C(/C)N,0.607% [at 35.3 µM] (inactive)
21,CCCCCCCOC(=O)CCC,0.686% (inactive)
22,CN1C(=O)CC(c2ccccc2)C1=O (centres undefined),18.2% [at 35.3 µM] (inactive)
23,CC(=O)Oc1cc(C(C)C)c(OCCN(C)C)cc1C,3.48% [at 35.3 µM] (inactive)
24,CC(C)O,6.16% (inactive)
25,CC1=C(CC(=O)O)c2cc(F)ccc2/C1=C\c1ccc(S(C)(=O)=O)cc1,2.35% [at 35.3 µM] (inactive)

# Target: Cytochrome P450 3A4 (Homo sapiens) (UniProt P08684)
# Assay: Cytochrome P450 Family 3 Subfamily A Member 4 (CYP3A4) small molecule antagonists: luciferase reporter qHTS assay (AID 1671201); note: nearly all actives have a fitted effect of over 50% in size; note: potency is the fitted concentration of half-maximal effect
# Conditions: P450-Glo CYP3A4 enzyme, luciferin luminescence, 1 h; series mostly up to 115 µM; activity change, negative = inhibition: at the top concentration
# Procedure, shortened: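 Inhibition of CYP3A4 is measured as loss of light: the enzyme converts a proluciferin substrate to luciferin, detected luminescently. Reaction ran 1 h at room temperature with NADPH regeneration after a 10 min compound preincubation.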
# Chain of Cytochrome P450 3A4 (Homo sapiens) (P08684 whole entry, looked up): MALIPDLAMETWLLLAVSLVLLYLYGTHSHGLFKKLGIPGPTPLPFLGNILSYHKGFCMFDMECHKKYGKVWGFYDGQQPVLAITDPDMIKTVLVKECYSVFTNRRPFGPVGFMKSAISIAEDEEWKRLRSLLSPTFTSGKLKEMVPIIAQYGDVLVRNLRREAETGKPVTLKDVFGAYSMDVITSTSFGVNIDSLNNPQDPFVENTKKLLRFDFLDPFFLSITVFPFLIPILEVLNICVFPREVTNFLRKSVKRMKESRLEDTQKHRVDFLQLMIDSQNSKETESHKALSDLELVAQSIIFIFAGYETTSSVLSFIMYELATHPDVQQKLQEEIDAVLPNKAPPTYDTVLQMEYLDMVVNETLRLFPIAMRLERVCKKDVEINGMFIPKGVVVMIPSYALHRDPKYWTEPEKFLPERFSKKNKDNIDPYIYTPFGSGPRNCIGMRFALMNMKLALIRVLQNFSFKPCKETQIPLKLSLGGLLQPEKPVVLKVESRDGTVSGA
Compound,"activity change, negative = inhibition",Potency
Nc1cccc(S(=O)(=O)O)c1,12.2% (inactive),–
COC(=O)C(C)O (centres undefined),-4.25% (inactive),–
C=CCCCCCCCCO,-24.9% (inactive),–
CCN(CC)CC1CCCCN1CC(=O)N1c2ccccc2C(=O)Nc2cccnc21 (centres undefined),–,6.92 µM (active)
CCOC(=O)CS,0.174% (inactive),–
Nc1ccc2ccccc2c1S(=O)(=O)O,–,57.5 µM (active)
CCOC(=O)C1CC(=O)C(=C(O)C2CC2)C(=O)C1 (centres undefined),5.48% (inactive),–
O=C(CC(=O)C(F)(F)F)c1ccccc1,10.9% (inactive),–
CCCOCCC,-2.22% (inactive),–
CC(C)(CO)[C@@H](O)C(=O)NCCC(=O)O,2.5% (inactive),–
Cc1ccc(C=O)s1,9.39% (inactive),–
CS(=O)(=O)c1ccc([C@@H](O)[C@@H](CF)NC(=O)C(Cl)Cl)cc1,-3.84% [at 52.9 µM] (inactive),–
CCCCCCCCCCCCCCCCOP(=O)([O-])OCC[N+](C)(C)C,1.13% [at 52.9 µM] (inactive),–
Cc1nnc(SCC2=C(C(=O)O)N3C(=O)[C@@H](NC(=O)Cn4cnnn4)[C@H]3SC2)s1,-21.6% [at 52.9 µM] (inactive),–
Cc1ccc(C)c(N)c1,–,3.56 µM (active)
CC(C)Nc1nc(N)nc(Cl)n1,0.68% (inactive),–
COC(=O)/C=C(/C)N,-19.9% [at 52.9 µM] (inactive),–
CCCCCCCOC(=O)CCC,4.46% (inactive),–
CC(C)O,14.3% (inactive),–
CC1=C(CC(=O)O)c2cc(F)ccc2/C1=C\c1ccc(S(C)(=O)=O)cc1,-19.6% [at 52.9 µM] (inactive),–
